Only some compounds are listed: those with a hit (about 2.8% of all), similar ones and a draw of the others.
FXN GAA850 act: activators of GAA850 frataxin (FXN) promoter | HEK293 lucGAA850 FXN promoter luciferase reporter, 24 h; percent of 10 µM SAHA response | activation, % at 6 µM | hit rate 0.56% among 360,000 | AID 540364;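 active = activation above the average of all compounds screened plus 3 SD, cutoff fixed separately per campaign, cut at about 7.5% in these data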
Wnt act: activates Wnt/beta-catenin signaling in a reporter cell assay. activator, plate reader. activation, % at 9.35 µM. hit rate 1.2% among 300,000. AID 743398; in the data active = activation above about 30%, passing the limit was not always enough; inconclusive = no clear call, values can overlap the other calls
esBAF inh: SWI/SNF esBAF complex inhibition. hit rate 2% among 350,000. reporter increase, % at 12.5 µM. mouse ES cells, Bmi1-luciferase knock-in reporter, 24 h; 100% = twice the neutral-well signal. AID 602393; in the data active = activation above about 40%; inconclusive = no clear call, values can overlap the other calls;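 note: a rise in the Bmi1 reporter signal indicates esBAF inhibition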
MITF act: activators of MITF-driven TRPM1 promoter activity in SK-MEL-5 cells. activation, % at 12.5 µM. hit rate 0.75% among 300,000. SK-MEL-5 TRPM1-promoter luciferase, 24 h; % of positive control, neutral wells = 0;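 active = mean activation of at least 80% with every replicate also reaching 80%; inconclusive = mean reaches 80% but some replicate falls short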
Each line names hits and unclear results; the compound was inactive in the other large screens.

C=CCNC(=S)NNc1nc2c(c(=O)[nH]1)C1(CCCC1)Cc1ccccc1-2	Wnt act 52 (no result: esBAF inh)
O=C(NCCc1ccccc1)c1ccc(Cl)cc1[N+](=O)[O-]	esBAF inh 62
CO[C@@H]1CN(C)C(=O)c2ccc(NS(=O)(=O)c3cn(C)cn3)cc2OC[C@@H](C)N(Cc2cccc(F)c2)C[C@H]1C	none (no result: FXN GAA850 act, Wnt act, MITF act)
Cc1ccc(Nc2nnc(-c3ccccc3N)o2)cc1C	Wnt act 37 (no result: esBAF inh, MITF act)
CNC[C@@H]1Oc2ncc(-c3ccc(OC)cc3)cc2C(=O)N([C@H](C)CO)C[C@H]1C	none (no result: FXN GAA850 act, Wnt act, MITF act)
CC(=O)c1ccc(OCc2cc(C(=O)N3CCC(c4ccncc4)CC3)no2)cc1	none
Cc1cc(=O)oc2cc(NC(=O)CCOc3ccccc3)ccc12	none
COCCn1c(C)cc(C(=O)COC(=O)c2cncc(Br)c2)c1C	none
C[C@H]1CN([C@@H](C)CO)C(=O)c2c(c3ccccc3n2C)-c2ccccc2CO[C@@H]1CN(C)C(=O)Nc1ccc(F)cc1	none (no result: FXN GAA850 act, Wnt act, MITF act)
O=C(Nc1ccc(N2CCOCC2)c(Cl)c1)c1ccc2c(c1)OCCO2	none
O=C(NCCc1ccccc1)c1ccc(-n2cnnn2)cc1	esBAF inh 48
COc1ccccc1-c1nc(SCc2ccccn2)n[nH]1	esBAF inh 60
COc1ccc(OCCSc2nc(N)cc(N)n2)cc1	esBAF inh 67, MITF act 95
Cc1cc(/C=N\NC(=O)COc2cccc3cccnc23)c(C)n1-c1ccc(Br)cc1	none (no result: esBAF inh)
COc1ccc(C(=O)O/N=C(\N)c2ccc(Br)cc2)cc1	Wnt act 35, esBAF inh 59
Nc1ccc2ccc(N)cc2c1	none (no result: FXN GAA850 act, esBAF inh, MITF act)
O=C(O)c1cccc(COc2ccccc2Cl)c1	none
C#CCn1c(=NC(=O)c2cccs2)sc2cccc(OC)c21	esBAF inh 54
O=C(Nc1ccc(Cl)cc1C(F)(F)F)c1ccc(Cl)cc1	Wnt act inconclusive, esBAF inh 49
C[C@@H]1CN([C@@H](C)CO)C(=O)c2cccc(NS(=O)(=O)c3ccccc3)c2O[C@@H]1CN(C)Cc1ccncc1	none (no result: FXN GAA850 act, Wnt act, MITF act)
CCCNC(=O)C[C@@H]1CC[C@@H]2[C@H](COc3ccc(NC(=O)c4cccc(OC)c4)cc3C(=O)N2C)O1	none (no result: FXN GAA850 act, Wnt act, MITF act)
Cc1cc(C)c2nc(N3CCCC(C(=O)NC4CCCC4)C3)sc2c1 (stereo unspecified)	esBAF inh 58
C[C@H]1CN([C@@H](C)CO)C(=O)c2cccc(NS(=O)(=O)c3ccc(F)cc3)c2O[C@H]1CN(C)Cc1ccccc1	none (no result: FXN GAA850 act, Wnt act, MITF act)
O=C(Cc1csc(NC(=O)Nc2cccc(Cl)c2)n1)NCc1cccnc1	none
COc1ccc(NC(=O)N(C)C[C@H]2Oc3ccc(NS(=O)(=O)c4cccs4)cc3CC(=O)N([C@H](C)CO)C[C@@H]2C)cc1	none (no result: FXN GAA850 act, Wnt act, MITF act)
Fc1ccccc1NC(=S)NCCc1ccccc1	esBAF inh 49 (no result: MITF act)
COc1cccc(-c2cccc(-c3nc(C(=O)O)cc4c3[C@@H](CCO)N(S(=O)C(C)(C)C)C4)c2)c1 (stereo partly specified)	none (no result: FXN GAA850 act, Wnt act, MITF act)
Nc1ccccc1C(=O)Nc1cccc2ccccc12	esBAF inh 65 (no result: MITF act)
N/C(=N\OC(=O)c1ccc2c(c1)OCO2)c1cccc(Br)c1	esBAF inh 67.4, MITF act 116.5
Cc1nnc(SCc2nc3ccccc3s2)n1N	none (no result: esBAF inh)
Cc1ccc(S(=O)(=O)N(C)C[C@@H]2OCCCC[C@@H](C)Oc3ccc(NS(=O)(=O)c4ccc(F)cc4)cc3C(=O)N([C@@H](C)CO)C[C@@H]2C)cc1	none (no result: FXN GAA850 act, Wnt act, MITF act)
COc1ccccc1NC(=O)c1cc2ccccc2o1	esBAF inh 72 (no result: Wnt act)
CCOC(=O)c1c(CSc2ccc(CC)cc2)oc2ccc(O)c(CN(C)C)c12	none
Cc1noc(C)c1S(=O)(=O)Nc1ccc2c(c1)CC(=O)N([C@H](C)CO)C[C@@H](C)[C@H](CN(C)C(=O)Nc1ccccc1)O2	none (no result: FXN GAA850 act, Wnt act, MITF act)
CN(C)/C=N/NC(=O)c1ccccc1	none
COc1ccc(S(=O)(=O)N(C)C[C@H]2Oc3ccc(NC(=O)CCCN(C)C)cc3C(=O)N([C@@H](C)CO)C[C@H]2C)cc1	none (no result: FXN GAA850 act, Wnt act, MITF act)
COc1cccc(OC)c1C(=O)Nc1ccc2c(c1)Cc1ccccc1-2	none (no result: esBAF inh)
COc1ccc(/C=C2\Oc3ccccc3C2=O)cc1	none
CS(=O)(=O)N1[C@@H](C#N)[C@H](c2ccccc2)[C@@H]1CO	none (no result: FXN GAA850 act, Wnt act, MITF act)
CCN(CC)c1ccc(/C=N/NC(=O)OC)c(O)c1	none (no result: MITF act)
CCOC(=O)c1sc(Nc2ccc(F)cc2)nc1C	none (no result: esBAF inh)
Cc1noc(C)c1NC(=O)Nc1ccc2c(c1)C(=O)N([C@@H](C)CO)C[C@@H](C)[C@@H](CN(C)Cc1ccc(C(F)(F)F)cc1)O2	none (no result: FXN GAA850 act, Wnt act, MITF act)
CC(=O)c1ccc(NC(=O)c2ccn(C(=O)OCC(C)C)n2)cc1	Wnt act 53 (no result: esBAF inh)
Cc1cccc(OCCNc2ncccc2[N+](=O)[O-])c1	esBAF inh 74 (no result: MITF act)
Cc1ccc(NC(=O)c2ccc(N3C(=O)C4CC=C(Cl)CC4C3=O)cc2)cc1 (stereo unspecified)	none
Cc1cc(-c2onc(C)c2C(N)=O)no1	Wnt act 38
OC(c1ccccc1)c1ncc(-c2ccc(Cl)cc2)[nH]1 (stereo unspecified)	esBAF inh 47 (no result: MITF act)
COCC(=O)Nc1ccc2c(c1)C(=O)N(C)[C@@H]1CC[C@@H](CC(=O)NCCc3ccncc3)O[C@H]1CO2	none (no result: FXN GAA850 act, Wnt act, MITF act)
CCc1ccc(C2c3[nH]c4ccccc4c3CCN2C(=O)c2ccc(=O)n(C)n2)cc1 (stereo unspecified)	none
C[C@@H](NC(=O)C[C@H]1C[C@@H]2c3cc(NC(=O)C4CCOCC4)ccc3O[C@@H]2[C@@H](CO)O1)c1ccccc1	none (no result: FXN GAA850 act, Wnt act, MITF act)
C[C@@H]1CN([C@@H](C)CO)C(=O)Cc2cc(N(C)C)ccc2O[C@H]1CN(C)C	none (no result: FXN GAA850 act, Wnt act, MITF act)
CCN1C(=S)SC(=O)C1=C1C=C(C)N(Cc2ccco2)C(C)=C1	esBAF inh 72.0
Cc1ccc(-c2nc(N)c3c(-c4ccc(C)cc4)nn(C(C)(C)C)c3n2)cc1	none (no result: Wnt act)
CN1CCN(C(=O)C[C@@H]2CC[C@@H]3[C@H](COC[C@H](O)CN3Cc3cccc(Cl)c3)O2)CC1	none (no result: FXN GAA850 act, Wnt act, MITF act)
CC(C)(C)C(=O)c1sc(Nc2ccccc2)nc1N	esBAF inh 57, MITF act 122
O=Cc1ccc(OCc2ccc3ccccc3c2)cc1	esBAF inh 50, MITF act 103
Cc1ccc(-c2nc3cnccn3c2Nc2ccccc2)o1	esBAF inh 44 (no result: MITF act)
Cc1nnc(SCc2nc3ccccc3s2)n1-c1ccccc1	Wnt act inconclusive, esBAF inh 72
COc1cccc2sc3ccc(C#Cc4ccc(N)cc4)cc3c(=O)c12	Wnt act 37, esBAF inh 61, MITF act 102
COc1ccc(NC(=O)Nc2ccc3c(c2)[C@@H]2C[C@H](CC(=O)NCc4ccccn4)O[C@@H](CO)[C@@H]2O3)cc1	none (no result: FXN GAA850 act, Wnt act, MITF act)
O=C(COC(=O)C1=COCCO1)Nc1cc(Cl)c(Cl)cc1Cl	Wnt act 45.4
C[C@@H]1CN([C@@H](C)CO)C(=O)c2cc(C#CC3(O)CCCC3)cnc2O[C@H]1CN(C)C(=O)C1CCC1	none (no result: FXN GAA850 act, Wnt act, MITF act)
COC(=O)C[C@H]1CC[C@H]2[C@@H](COc3ccc(NC(=O)Nc4cccc(C)c4)cc3C(=O)N2C)O1	none (no result: FXN GAA850 act, Wnt act, MITF act)
C[C@H]1CN([C@@H](C)CO)C(=O)c2cccc(NS(C)(=O)=O)c2O[C@@H]1CN(C)Cc1ccc2c(c1)OCO2	none (no result: FXN GAA850 act, Wnt act, MITF act)
